Results published in PubChem BioAssay AID1745857 (National Center for Advancing Translational Sciences (NCATS), 2022).
The whole screen tested about 120,000 compounds, of which about 370 (0.31%) were called active. Roughly 4% stayed inconclusive and do not appear here. The sample holds actives, similar compounds and a random draw of the others, so the mix is not that of the screen. Calls follow the shape of the full dose curve.

Assay: Primary qHTS Assay for Foot and Mouth Disease Virus Antivirals against NCGC Sytravon and CBC Compound Libraries: Renilla Luciferase Signal; also: nearly all actives have a fitted effect of over 55% in size
Settings: FMDV replicon cells; series mostly up to 57.5 µM; activity change, negative = inhibition: at the top concentration
% is scaled to controls: 0 for no effect and ±100 for the full control effect; potency is read from the fitted curve at half-maximal effect.

SMILES	activity change, negative = inhibition	Potency
CCCNC(=O)c1ccc(NC(=O)CCc2ccccc2)cc1	-4.2% (inactive)	–
CCOC(=O)c1c(S(=O)(=O)Nc2cc(Cl)c(OC)cc2OC)c(C)n(C)c1C	40.2% (inactive)	–
O=C(Nc1ccc2oc(-c3cccc(Br)c3)nc2c1)c1cccs1	-3.52% (inactive)	–
Cc1cccc(CN2CCN(Cc3cc(=O)oc4c(C)c(O)ccc34)CC2)c1	–	20 µM (active)
Cc1cccc(NC(=O)CSc2ncnc3ccccc23)c1	-11.7% (inactive)	–
CSCCCNC(=S)NNC(N)=O	8.02% (inactive)	–
Cc1cnc(NC(=O)c2nc(C)n(-c3ccc(F)cc3)n2)s1	0.0004% (inactive)	–
COCCn1c(C)cc(C(=O)CSc2nnc(-c3ccccc3OC)n2-c2ccc(Cl)cc2)c1C	-11.3% [at 1.06 µM] (inactive)	–
Cc1nc(-c2ccc(F)cc2)sc1C(=O)N[C@H](C(=O)O)C(C)C	23.8% (inactive)	–
Cc1[nH]c2ccccc2c1C(C(=O)O)N1CCN(Cc2ccccn2)CC1 (configuration not stated)	-14.3% (inactive)	–
CCCCCCCCc1ccc(-c2ccc(CC)cc2)nc1	-6.84% [at 1.06 µM] (inactive)	–
Cc1[nH]n(-c2nc(-c3ccccc3)cs2)c(=O)c1CC(=O)Nc1cccc(Cl)c1	-4.92% (inactive)	–
O=C(COc1ccc2c(c1)CCC2)OCC(=O)c1ccc2c(c1)OCCO2	5.29% (inactive)	–
COc1ccc(OC)c(C2c3c(n[nH]c3C)Nc3[nH]c(=O)[nH]c(=O)c32)c1 (configuration not stated)	11.2% (inactive)	–
COc1ccc(-n2nnc(-c3nsc(NC(=O)c4ccc(C)c(C)c4)n3)c2C)cc1Cl	20.9% (inactive)	–
O=C(NCc1cccs1)C1CCN(c2nccn3nc(-c4ccccc4)cc23)CC1	11.8% (inactive)	–
CN(C)CCNC(C(=O)O)c1c[nH]c2cc(F)ccc12 (configuration not stated)	3.52% (inactive)	–
COc1ccc(OC)c(CCNC(=O)CSCc2cnn(-c3ccccc3)c2-n2cccc2)c1	-0.795% (inactive)	–
CCc1cccc(-n2nnc(-c3nsc(NC(=O)c4ccc(C)cc4)n3)c2C)c1	-4.67% (inactive)	–

SMILES	activity change, negative = inhibition	Potency
CCc1ccc(/C=C/C(=O)c2cc3ccccc3oc2=O)cc1	47.5% (inactive)	–
CC(C)Cn1c(=O)c2ccccc2n2c(SCC(=O)Nc3ccc(F)cc3F)nnc12	-5.31% (inactive)	–
N#Cc1ccc(-c2ccc(OCc3ccccc3C#N)cc2)cc1	16.3% (inactive)	–
CCC(Nc1ccc2oc(C)nc2c1)C(=O)Nc1ccc(F)cc1 (configuration not stated)	39.3% (inactive)	–
COc1ccc(CNc2oc(-c3ccc(C)cc3)nc2C#N)cc1	0% (inactive)	–
CCCN(CC(=O)Nc1cccc(C(=O)NC2CC2)c1)Cc1nnc(-c2cccs2)o1	69.5% (inactive)	–
Cc1csc(/C(C#N)=C\NC2CC(C)(C)NC(C)(C)C2)n1	-1.6% (inactive)	–
C#CC[N+]1(C)C(C)CCCC1C (configuration not stated)	-0.993% (inactive)	–
COC(=O)c1ccc(C2C(c3ccccc3)=C(O)C(=O)N2c2ccc(Cl)cc2)cc1 (configuration not stated)	16.2% (inactive)	–
COC(=O)c1cc(NC(=O)CSc2nnc(Cc3ccc(OC)cc3)n2C)ccc1Cl	5.38% (inactive)	–
COc1ccc(Cl)cc1NC(=O)COC(=O)c1nn(C)c(=O)c2ccccc12	-3.84% (inactive)	–
COc1ccc(C(=O)/C(=C/c2ccncc2)c2nc3ccccc3o2)cc1OC	–	15.8 µM (active)
COc1ccc(NC(=O)COC(=O)c2nn(C)c(=O)c3ccccc23)cc1Cl	-4.42% (inactive)	–
COc1cc(C(=O)Oc2c(C)cccc2C)cc(Cl)c1OC(C)C	-5.15% [at 1.06 µM] (inactive)	–
CCOC(=O)C1=C(CNCc2ccc(C)cc2)NC(=O)NC1c1ccc(Cl)cc1 (configuration not stated)	-10.7% (inactive)	–
Cc1ccc(C)c(N2CCN(C(=O)C3CCC(CNS(=O)(=O)c4cccs4)CC3)CC2)c1 (configuration not stated)	–	31.6 µM (active)
COc1ccc2cc(CNC(=O)c3nccnc3N)ccc2c1	–	22.4 µM (active)
CCOc1ccc(-c2noc(-c3nnn(-c4ccc(C(C)C)cc4)c3N)n2)cc1	13.1% (inactive)	–
